Reference: PubChem BioAssay AID492952 (Southern Research Specialized Biocontainment Screening …, 2010)
The whole screen tested about 2,300 compounds, of which about 1,500 (65%) were called active. No rule for the calls is given here. So high a share suggests a set chosen from earlier hits. Some of the results follow. Where a call stands in place of a potency, no number is given. Potency and affinity values are given separately.

Assay: replicating M. tuberculosis growth inhibition, dose response, non-replicating M. tuberculosis project, H37Rv (AID 492952);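 also: Mycobacterium tuberculosis grown in culture; growth inhibition read after a week of incubation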
Conditions: series mostly up to 50 µM

Compound | outcome
CCCCSc1nnc(-c2cc(Br)ccc2N)c(=O)[nH]1 | inactive
CC(Cc1cccs1)NC(=O)c1cccc(Cl)c1 (stereo not drawn) | inactive
Cc1ccc(C(=O)CCNc2ccc(Br)cc2)o1 | inactive
C/C(=N\NC(=O)c1cccs1)c1ccc2c(c1)OCO2 | inactive
Cc1ccc(NC(CC(=O)c2ccccc2)C(=O)O)cc1Cl (stereo not drawn) | inactive
Cc1ccc(C(=O)CCNc2ccc(F)c(Cl)c2)o1 | inactive
CC(C)COc1ccc(C(=O)CCN2CCCCC2)cc1 | inactive
COc1cc(C(=O)CCN2CCC(c3ccccc3)C2)cc(OC)c1OC (stereo not drawn) | inactive
CC(C)Oc1ccc(C(=O)CCN2CCCCC2)cc1 | inactive
CCCCc1ccc(NS(=O)(=O)c2c(C)n(C)c(=O)n(C)c2=O)cc1 | inactive
C=C(C)C1CC=C(C)/C(=N/NC(=O)CNc2ccc(OCC)cc2)C1 (stereo not drawn) | inactive
CC1N(C)c2cccc3cccc(c23)N1C | inactive
CCCCCCCCCCn1ccc(=N)cc1 | inactive
CCc1ccc(OCCCC(=O)NCc2ccco2)cc1 | inactive
Nc1ccc2c(c1)oc1ccccc12 | inactive
CCOC(=O)c1cn(Cc2cccc(Cl)c2)nn1 | inactive
COc1cc(/C=C2\C(=O)N(c3ccc(S(N)(=O)=O)cc3)N=C2C)ccc1OC(=O)c1ccco1 | inactive

Compound | outcome
COc1cc(/C=N/Nc2ccc(Cl)c(C(=O)O)c2)ccc1OC(=O)c1ccco1 | inactive
O=C(COc1ccccc1)NNc1nc2ccccc2s1 | inactive
CC/C(=C\C=C\[C@@H]1C=C[C@@H]2CCC[C@H]2[C@@H]1C(=O)c1ccc[nH]1)[C@@H]1O[C@@H]([C@@H](C)C(=O)O)CC[C@@H]1C | inactive
Cc1cccc(NCc2ccc([N+](=O)[O-])s2)c1 | inactive
CCCc1nnc(-c2ccc(OC)cc2)o1 | inactive
CCc1cc(C=NC2CCCCC2)c(O)s1 | inactive
CCc1ccc(C(=O)NC2CCCCC2)s1 | inactive
CC(=O)c1c(O)cc(=O)n(-c2ccccc2)c1-c1ccc(C)cc1 | inactive
CCOC(=O)c1c(NC(=O)COC(=O)c2ccccn2)sc2c1CCC2 | inactive
O=C(Oc1cccc([N+](=O)[O-])c1)c1ccc2c(=O)n3c(nc2c1)CCC3 | inactive
Cc1ccc2c(CC(=O)OCC(=O)Nc3ccc(Cl)cn3)coc2c1 | inactive
O=C(Nc1ccccc1N1CCCC1)c1cccc(F)c1 | inactive
Cc1ccc(NC(=O)CN(C)C2CCCCC2)cc1Br | inactive
O=C(Nc1ncccc1O)c1ccc(Oc2ccccc2)cc1 | inactive
Cc1noc(C)c1COc1ccc(C(=O)Nc2ccccn2)cc1 | inactive
O=C(Nc1ncccn1)c1ccc([N+](=O)[O-])o1 | inactive
